According to article PMC7819943, “Rice protein-binding microarrays: a tool to detect cis-acting elements near promoter regions in rice”:
Whole data set: some 39,000 sequences, median “fluorescence intensity (a.u.)” near 4,300, cut for the highest 2% near 39,000. Only a selection was taken, and the highest values are over-represented in it overall.

Target: T1, OsSMF1 (Oryza sativa, UniProt Q6ZLB0 1-436)
T1 sequence: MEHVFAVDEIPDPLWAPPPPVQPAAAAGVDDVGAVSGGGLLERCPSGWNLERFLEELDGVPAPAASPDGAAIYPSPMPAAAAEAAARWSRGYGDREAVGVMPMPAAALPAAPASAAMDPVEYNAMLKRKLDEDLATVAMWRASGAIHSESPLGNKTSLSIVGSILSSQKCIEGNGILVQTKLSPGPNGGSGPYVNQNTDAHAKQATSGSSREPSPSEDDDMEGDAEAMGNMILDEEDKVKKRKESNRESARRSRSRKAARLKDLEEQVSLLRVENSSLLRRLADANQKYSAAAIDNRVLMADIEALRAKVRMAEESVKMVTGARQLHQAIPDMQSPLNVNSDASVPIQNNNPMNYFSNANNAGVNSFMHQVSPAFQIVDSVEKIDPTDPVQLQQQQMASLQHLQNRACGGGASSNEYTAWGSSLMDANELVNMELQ
Experiment: protein-binding microarray (RPBM); PBS, 2% BSA, 51.3 ng/ul salmon testes DNA, 50 uM zinc acetate, 200 nM TF, 25 C, 1 h; high values mean tight binding
Details: protein: recombinant; tags: N-terminal polyhistidine and DsRed monomer fusion (pET32a); chain copies: 2; label: CyDye5-dUTP incorporated in the synthesized complementary strand; 3' TTTTT single-stranded linker to array surface; dsDNA, one strand shown
In short: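 Transcription factors were made in E. coli BL21-CodonPlus as N-terminal fusions to a polyhistidine tag and DsRed, then purified on Ni–NTA. After primer extension with Cy5-dUTP and blocking with 2% BSA, a custom Agilent array was exposed for 1 h at 25 °C to 200 nM protein in PBS, 2% BSA, salmon testes DNA and 50 µM zinc acetate. Washed arrays were scanned on an Axon 4000B, and the binding signal is per-feature fluorescence intensity in arbitrary units.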

| Sequence | binding signal |
| --- | --- |
| TTGAGTCAGTAGTGTTGACAACGGTCAAGGTGCCACGTCACGGAGTCACCTAGTGCAG | 26100 fluorescence intensity (a.u.) |
| ATCACATCAAAACTTTTCTACACATATAAACTTCTAACTTCGGAGTCACCTAGTGCAG | 27400 fluorescence intensity (a.u.) |
| CCACCACGCTTTCCCCGCGCGATGACTCCGCCGCCGCGCCCGGAGTCACCTAGTGCAG | 5400 fluorescence intensity (a.u.) |
| CTGACGAATATACAGGAGGGAACCGAATGGCGCGCAATTGCGGAGTCACCTAGTGCAG | 21700 fluorescence intensity (a.u.) |
| ACCAGTACGCATAGCATCATGTTGTTCCTGTGAAAGCATCCGGAGTCACCTAGTGCAG | 3460 fluorescence intensity (a.u.) |
| CATTGGTGGCGTAATGTGGTTGTTAGTGATTTGTTGCACCCGGAGTCACCTAGTGCAG | 3460 fluorescence intensity (a.u.) |
| ATTATTCATAAGCTGAATATTCTTATTCATACATTCGGATCGGAGTCACCTAGTGCAG | 6460 fluorescence intensity (a.u.) |
| GTCACCGAAGGCGATTAAGGGACAAGCTATAGCTGATTTTCGGAGTCACCTAGTGCAG | 46100 fluorescence intensity (a.u.) |
| CACCACCACCACGACGCCAACGTCAACGGCGAGGACCAAGCGGAGTCACCTAGTGCAG | 3270 fluorescence intensity (a.u.) |
| CCGCCCCACGCGGCGCCACCACACCACCGCGCGCGTCGCTCGGAGTCACCTAGTGCAG | 5900 fluorescence intensity (a.u.) |
| CCATATCATATTACTCCTACATGTGTACTACATTTATATTCGGAGTCACCTAGTGCAG | 3720 fluorescence intensity (a.u.) |
| CCACGCGTCGTCGACGTACTGCGCGATGACGGCGGACTCGCGGAGTCACCTAGTGCAG | 4700 fluorescence intensity (a.u.) |
| CAATCCCACCTCGCGCGATGACTCCGCACCCGCCCCACCTCGGAGTCACCTAGTGCAG | 7260 fluorescence intensity (a.u.) |
| CAAAGCGGCCCAACAATGAACACGTCACTTGTATTCACTACGGAGTCACCTAGTGCAG | 7510 fluorescence intensity (a.u.) |
| CCAAATAGACTCTTACTTATAAGGGTTGAGTCTAGAGTGACGGAGTCACCTAGTGCAG | 6050 fluorescence intensity (a.u.) |
| CACCCGCCGCTGCTCTGCCTACTCGCCGGCCACCTCCTCACGGAGTCACCTAGTGCAG | 3720 fluorescence intensity (a.u.) |
| GTGCATAAATTTATTAAAATAGAAAATTAATGCAGTGCCACGGAGTCACCTAGTGCAG | 4660 fluorescence intensity (a.u.) |
| CTGACAGCTTTTAGTTCACAAATATCAGTAAGATTTCCCTCGGAGTCACCTAGTGCAG | 43200 fluorescence intensity (a.u.) |
| CGTCGCCGTCGCCTCGCCTCGTCACGGCCGCCTCCGCCATCGGAGTCACCTAGTGCAG | 7920 fluorescence intensity (a.u.) |
| CCCACCTTTCAAATTCCACGTCCGCCAATAATATTATTACCGGAGTCACCTAGTGCAG | 6710 fluorescence intensity (a.u.) |
| GTGGTGTTACGCTACTCGTGCAGTAGTGCCTCATCATGGGCGGAGTCACCTAGTGCAG | 3500 fluorescence intensity (a.u.) |
| GAAGTGGTTCTGCACTGTGATTTGAAGCCTAGCAACGTGCCGGAGTCACCTAGTGCAG | 35800 fluorescence intensity (a.u.) |
| AGAGGGGAGGAAGAAGGAAGGAGAGATGGGTCCGACATGTCGGAGTCACCTAGTGCAG | 26900 fluorescence intensity (a.u.) |

| Sequence | binding signal |
| --- | --- |
| CTATTTGTGTCTTGTGTACTTCAACGTCTTCCTCTTATGACGGAGTCACCTAGTGCAG | 3680 fluorescence intensity (a.u.) |
| AAAAGCAAAAGCAAAAGAAACACGTCCTTATTCCTCTCTCCGGAGTCACCTAGTGCAG | 3910 fluorescence intensity (a.u.) |
| CACGTGTACAAGGGCAAAGCGCAACACCGACCCGAGTCCACGGAGTCACCTAGTGCAG | 39300 fluorescence intensity (a.u.) |
| CGCCATGGGCGACATCGACATCTACAGCCTCTACACTCCGCGGAGTCACCTAGTGCAG | 44200 fluorescence intensity (a.u.) |
| CTCCAGGAGGGGTGGAGTTGGAGCTGGAGCTGTGACAAACCGGAGTCACCTAGTGCAG | 12800 fluorescence intensity (a.u.) |
| CCCAGCACCCTACTACACCAACATACTCCTACGTGGAGCACGGAGTCACCTAGTGCAG | 6040 fluorescence intensity (a.u.) |
| GTCGTGCTAGCTCGATCCATTTCCTACGTGTGCACCAAACCGGAGTCACCTAGTGCAG | 5810 fluorescence intensity (a.u.) |
| TTTGATGGTGGTTTTGGCTGACGTGGCACCTACATGGCATCGGAGTCACCTAGTGCAG | 42900 fluorescence intensity (a.u.) |
| GCCGCACCGGTCGGTTTCAGCGCGTGTGACACGCAGATTCCGGAGTCACCTAGTGCAG | 3500 fluorescence intensity (a.u.) |
| GCGGCCTATTGTTAGCGAGGAGTCACCCAGATTCTTCTCCCGGAGTCACCTAGTGCAG | 6870 fluorescence intensity (a.u.) |
| TGTATGTCGGGTTGTCGATGATCAAGCCAGTGACACGCTTCGGAGTCACCTAGTGCAG | 4000 fluorescence intensity (a.u.) |
| GCCGACACGTCGCGACGCCGCTTGCCACGCGCCACGCGCGCGGAGTCACCTAGTGCAG | 6450 fluorescence intensity (a.u.) |
| CATATATGGACAGGCAACGGCATGTCGTGTTCGTACAAATCGGAGTCACCTAGTGCAG | 3190 fluorescence intensity (a.u.) |
| AACTATAGATCCAAGTGAGGAAGCTATATTCCCAAATTTTCGGAGTCACCTAGTGCAG | 46000 fluorescence intensity (a.u.) |
| CTTATTATGGTTATATGTGCAGGTATGGAGTAATAACTGACGGAGTCACCTAGTGCAG | 46400 fluorescence intensity (a.u.) |
| AATAACCACGTATATATAACTTCTAACCCTAGTTAACAACCGGAGTCACCTAGTGCAG | 3310 fluorescence intensity (a.u.) |
| ATTGAAAATTCTCTACTCTTTACACGTGTCCATCATCCCACGGAGTCACCTAGTGCAG | 19100 fluorescence intensity (a.u.) |
| GGCGTATTCCAAAAGCCTTGGCCACCATTATTGCGTGGCACGGAGTCACCTAGTGCAG | 6820 fluorescence intensity (a.u.) |
| CAGACGGATTATGTAATTTGTTTTATTATTAATTAGTCTACGGAGTCACCTAGTGCAG | 3890 fluorescence intensity (a.u.) |
| GAGGGGATGACGGTGGTCTCGGCAGCGGATGACGGCGGCGCGGAGTCACCTAGTGCAG | 4490 fluorescence intensity (a.u.) |
| GAACTACTAAACGGTACGTCTTTTCGTTTAAAAGAATATCCGGAGTCACCTAGTGCAG | 39400 fluorescence intensity (a.u.) |
| CAAACAAGGACCGTAGACACTCTAACCAACCCCAATAACACGGAGTCACCTAGTGCAG | 31300 fluorescence intensity (a.u.) |
| GCCGAGAAGGCATCAACGGCACTGGCGAGGCCCTCTCAGCCGGAGTCACCTAGTGCAG | 39600 fluorescence intensity (a.u.) |
